Measurements taken from PubChem BioAssay (NCATS).
Inconclusive results are not listed. A call without a number means that no potency is given here. The source made the active and inactive calls. The call rests on the fitted dose curve; in most records, active means well fitted inhibition curve with a large enough effect; inconclusive means small, poorly fitted or top-dose-only effect; inactive means no such curve, though single readings can be large or run the other way.

Assays:
[1] = qHTS for Inhibitors of the Aldehyde Dehydrogenase Family (ALDH1A2, ALDH1A3, ALDH2, ALDH3A1) (AID 2061307); further: nearly all actives have a fitted effect of over 50% in size; on potency: test system not described further here; potency means the concentration at half of the fitted maximal effect
[2] = target: Retinaldehyde dehydrogenase 3 (Homo sapiens) (UniProt P47895); experiment: qHTS for Inhibitors of the Aldehyde Dehydrogenase Family (ALDH1A3) Confirmatory screens (AID 2061311); further: nearly all actives have a fitted effect of over 60% in size; further: potency means the concentration at half of the fitted maximal effect
[3] = target: Retinal dehydrogenase 2 (Homo sapiens) (UniProt O94788); experiment: qHTS for Inhibitors of the Aldehyde Dehydrogenase Family (ALDH1A2) Confirmation screens (AID 2061314); further: nearly all actives have a fitted effect of over 65% in size; further: potency means the concentration at half of the fitted maximal effect
[4] = target: Aldehyde dehydrogenase 1A1 (Homo sapiens) (UniProt P00352); experiment: qHTS for Inhibitors of the Aldehyde Dehydrogenase Family (ALDH1A1) Confirmatory screens (AID 2061316); further: nearly all actives have a fitted effect of over 65% in size; further: potency means the concentration at half of the fitted maximal effect
[5] = target: Retinaldehyde dehydrogenase 3 (Homo sapiens) (UniProt P47895); experiment: qHTS for Inhibitors of the Aldehyde Dehydrogenase Family (ALDH1A3) Primary screen (AID 2061315)

CCN(CC)CC(=O)c1c(C)n(C)c2ccc(OC)cc12
Potency [1]: inactive
Potency [2]: inactive
Potency [3]: inactive
Potency [4]: inactive

COc1ccc(C(=O)N(Cc2ccco2)Cc2ccco2)c(O)c1
Potency [1]: 0.891 µM (active)
Potency [2]: inactive
Potency [3]: 17.9 µM (active)
Potency [5]: inactive
Potency [4]: 7.12 µM (active)

CCOC(=O)C1CCN(C(=O)C(C)(C)NC(=O)Nc2ccc(N(C)C)cc2)CC1
Potency [1]: inactive
Potency [2]: 14.2 µM (active)
Potency [3]: 12.7 µM (active)

Cc1nc(C(C)Nc2ncnc3ccc(-c4ccc5c(c4)OCO5)cc23)cs1 (centres undefined)
Potency [1]: inactive
Potency [2]: inactive
Potency [3]: inactive
Potency [5]: inactive

CN(C)c1cccc(-c2cnc(N3CCC(c4ncc[nH]4)CC3)s2)c1
Potency [1]: 10.1 µM (active)
Potency [2]: 4 µM (active)
Potency [3]: inactive
Potency [5]: inactive
Potency [4]: 0.201 µM (active)

CC(=O)N1CCN(c2ccc(NCc3ccc4c(c3)OCO4)cc2)CC1
Potency [1]: 8.96 µM (active)
Potency [2]: 11.3 µM (active)
Potency [3]: 8.96 µM (active)

O=S1(=O)N=C(Oc2cccc3ccccc23)c2ccccc21
Potency [1]: 2.83 µM (active)
Potency [2]: 5.04 µM (active)
Potency [3]: 12.7 µM (active)

COc1ccc(-n2c(C)c(C(C)=O)c3cc(OC(=O)c4ccc(C)cc4)ccc32)cc1
Potency [1]: inactive
Potency [2]: inactive
Potency [3]: inactive
Potency [4]: inactive

CN(C)c1ccc(-c2cc[nH]c(=O)c2N)cc1
Potency [1]: 12.7 µM (active)
Potency [2]: 20.1 µM (active)
Potency [3]: 0.225 µM (active)
Potency [5]: inactive
Potency [4]: 4 µM (active)

COc1cccc(CNC(=O)c2ccc3c(c2)sc2nc(-c4ccccc4)cn23)c1OC
Potency [1]: inactive
Potency [2]: inactive
Potency [3]: inactive

O=C(O)c1ccc2c(c1)C(=O)N(CCc1ccc(O)cc1)C2=O
Potency [1]: inactive
Potency [2]: inactive
Potency [3]: inactive
Potency [5]: inactive
Potency [4]: inactive
